The values below come from PubChem BioAssay (EPA / NIEHS).

“And” between values parts separate entries of the source, which are not always exact repeats. Equal values may be shown once. The source holds several records for some structures; these can differ, active in one and inactive in another. The source made the active and inactive calls. The calls were made as follows: active = hit-call score of the fitted dose curve at least 0.9, where 1 is the maximum; inactive = score below 0.9.

Read-out in experiment [1]: Matrix Metallopeptidase 1 (MMP1), MMP1 (gene 4312)
The experiment is described as follows: BSK_BF4T_MMP1: BioMAP Diversity Plus: BF4T Assay for Matrix Metallopeptidase 1 (MMP1) Biomarker Activity (AID 2284270). Conditions: primary human bronchial epithelial cells with fibroblasts. Put shortly: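 MMP-1 quantified by ELISA in primary human bronchial epithelial/dermal fibroblast co-cultures, 24 hours post-dosing, with DMSO as baseline; parallel sulforhodamine B staining (560 nm) tracks overt cytotoxicity.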

Read-out in experiment [2]: Matrix Metallopeptidase 3 (MMP3), MMP3 (gene 4314)
Kind of experiment: BSK_BF4T_MMP3: BioMAP Diversity Plus: BF4T Assay for Matrix Metallopeptidase 3 (MMP3) Biomarker Activity (AID 2284271). As to conditions: primary human bronchial epithelial cells with fibroblasts. Put shortly:
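MMP-3 level read by ELISA after 24 h chemical exposure of bronchial epithelial cell/dermal fibroblast co-cultures, fitted upward relative to DMSO. Parallel cultures stained with 0.1% SRB after TCA fixation gauge overt cytotoxicity.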

Read-out in experiment [3]: Tissue plasminogen activator (tPA), PLAT (gene 5327)
The experiment is described as follows: BSK_BF4T_tPA: BioMAP Diversity Plus: BF4T Assay for Tissue plasminogen activator (tPA) Biomarker Activity (AID 2284272). As to conditions: primary human bronchial epithelial cells with fibroblasts. In a few lines: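 tPA level quantified by ELISA at 24 h post-treatment in bronchial epithelial/dermal fibroblast co-cultures, gain of signal scored against DMSO baseline. Parallel cultures stained with 0.1% SRB (560 nm) to flag overt cytotoxicity.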

Read-out in experiment [4]: Plasminogen Activator Inhibitor-1 (PAI1), SERPINE1 (gene 5054)
Kind of experiment: BSK_BF4T_PAI1: BioMAP Diversity Plus: BF4T Assay for Plasminogen Activator Inhibitor-1 (PAI1) Biomarker Activity (AID 2284273). As to conditions: primary human bronchial epithelial cells with fibroblasts. In a few lines: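 PAI-1 levels quantified by ELISA 24 h post-dosing in bronchial epithelial cell plus dermal fibroblast cultures. Signal gain referenced to DMSO baseline. Sulforhodamine B total-protein staining of parallel wells checked cytotoxicity.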

Read-out in experiment [5]: urokinase Plasminogen Activator (uPA), PLAU (gene 5328)
The experiment is described as follows: BSK_BF4T_uPA: BioMAP Diversity Plus: BF4T Assay for urokinase Plasminogen Activator (uPA) Biomarker Activity (AID 2284275). As to conditions: primary human bronchial epithelial cells with fibroblasts. In a few lines: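 uPA levels measured by ELISA at 24 hours in BF4T cultures (bronchial epithelial cells plus dermal fibroblasts) and compared with DMSO; cytotoxicity tracked in parallel cultures by sulforhodamine B staining.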

Read-out in experiment [6]: Matrix Metallopeptidase 9 (MMP9), MMP9 (gene 4318)
Kind of experiment: BSK_BF4T_MMP9: BioMAP Diversity Plus: BF4T Assay for Matrix Metallopeptidase 9 (MMP9) Biomarker Activity (AID 2284276). Conditions: primary human bronchial epithelial cells with fibroblasts. Put shortly:
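MMP-9 levels were measured by ELISA after 24 h exposure of bronchial epithelial cell/dermal fibroblast co-cultures, with DMSO as baseline. Parallel cultures were stained with 0.1% SRB after TCA fixation, read at 560 nm, to flag overt cytotoxicity.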

Read-out in experiment [7]: Interleukin-8 (IL8), CXCL8 (gene 3576)
Kind of experiment: BSK_IMphg_IL8: BioMAP Diversity Plus: IMphg Assay for Interleukin-8 (IL8) Biomarker Activity (AID 2284277). As to conditions: primary human endothelial cells with macrophages. Put shortly: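 IL-8 levels were measured by ELISA 24 h after dosing in primary human venular endothelial cell–macrophage cultures, referenced to DMSO; parallel SRB staining monitored overt cytotoxicity.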

Read-out in experiment [8]: Intercellular Adhesion Molecule 1 (ICAM1), ICAM1 (gene 3383)
Kind of experiment: BSK_BE3C_ICAM1: BioMAP Diversity Plus: BE3C Assay for Intercellular Adhesion Molecule 1 (ICAM1) Biomarker Activity (AID 2284278).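 Also: cell-surface ICAM-1 protein level quantified by ELISA.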 As to conditions: primary human bronchial epithelial cells. Put shortly: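 ELISA read-out of ICAM-1 on human lung bronchial epithelial primary cells, 24 h post-dosing; positive-direction curve fit, DMSO = baseline. SRB total-protein staining of parallel cultures flagged overt cytotoxicity.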

Read-out in experiment [9]: Interferon-inducible T-cell alpha chemoattractant (ITAC), CXCL11 (gene 6373)
Kind of experiment: BSK_BE3C_ITAC: BioMAP Diversity Plus: BE3C Assay for Interferon-inducible T-cell alpha chemoattractant (ITAC) Biomarker Activity (AID 2284279). Conditions: primary human bronchial epithelial cells. In a few lines:
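ELISA read-out of I-TAC after 24 h chemical dosing of human lung primary bronchial epithelial cells; gain-of-signal fit vs DMSO baseline. Parallel SRB total-protein staining (0.1% SRB, 10% TCA fixation, 560 nm) assessed cytotoxicity.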

Read-out in experiment [10]: Epidermal growth factor receptor (EGFR), EGFR (gene 1956)
Kind of experiment: BSK_BE3C_EGFR: BioMAP Diversity Plus: BE3C Assay for Epidermal growth factor receptor (EGFR) Biomarker Activity (AID 2284281). Conditions: primary human bronchial epithelial cells. In a few lines: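 Human primary bronchial epithelial cells were exposed to compound for 24 h, and cell-surface EGFR was then quantified by ELISA. Activity was fitted in the positive direction against the DMSO vehicle baseline.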

Read-out in experiment [11]: KRT18 (gene 3875)
Kind of experiment: BSK_BE3C_Keratin818: BioMAP Diversity Plus: BE3C Assay for Keratin 818 Biomarker Activity (AID 2284282). Conditions: primary human bronchial epithelial cells. Put shortly: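 ELISA read-out of Keratin 8/18 in BE3C human bronchial epithelial cultures, 24 h post-dosing; positive-direction fit vs DMSO baseline.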

Read-out in experiment [12]: Matrix Metallopeptidase 9 (MMP9), MMP9 (gene 4318)
The experiment is described as follows: BSK_BE3C_MMP9: BioMAP Diversity Plus: BE3C Assay for Matrix Metallopeptidase 9 (MMP9) Biomarker Activity (AID 2284283). Conditions: primary human bronchial epithelial cells. Put shortly: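 Human primary bronchial epithelial cells exposed 24 h to compound. MMP9 quantified by ELISA. SRB total-protein staining of parallel cultures assesses cytotoxicity. Positive-direction fit relative to DMSO.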

Read-out in experiment [13]: Plasminogen activator inhibitor-1 (PAI1), SERPINE1 (gene 5054)
The experiment is described as follows: BSK_CASM3C_PAI1: BioMAP Diversity Plus: CASM3C Assay for Plasminogen activator inhibitor-1 (PAI1) Biomarker Activity (AID 2284284). As to conditions: primary human coronary artery smooth muscle cells.

Read-out in experiment [14]: Monocyte Chemoattractant Protein-1 (MCP1), CCL2 (gene 6347)
Kind of experiment: BSK_hDFCGF_MCP1: BioMAP Diversity Plus: hDFCGF Assay for Monocyte Chemoattractant Protein-1 (MCP1) Biomarker Activity (AID 2284285). Conditions: primary human foreskin fibroblasts. In a few lines:
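MCP-1 ELISA readout was taken 24 hours after dosing primary human dermal fibroblasts in the hDFCGF system, with DMSO as baseline. Parallel sulforhodamine B staining of total protein tracked overt cytotoxicity.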

Read-out in experiment [15]: Vascular cell adhesion molecule 1 (VCAM1), VCAM1 (gene 7412)
Kind of experiment: BSK_IMphg_VCAM1: BioMAP Diversity Plus: IMphg Assay for Vascular cell adhesion molecule 1 (VCAM1) Biomarker Activity (AID 2284286). Conditions: primary human endothelial cells with macrophages. In a few lines:
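ELISA read-out of VCAM-1 on venular endothelial cell/macrophage co-cultures at 24 h post-treatment, with DMSO as baseline and positive-direction fitting. Parallel sulforhodamine B total-protein staining (560 nm) served as the overt cytotoxicity measure.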

Read-out in experiment [16]: Intercellular Adhesion Molecule 1 (ICAM1), ICAM1 (gene 3383)
Kind of experiment: BSK_hDFCGF_ICAM1: BioMAP Diversity Plus: hDFCGF Assay for Intercellular Adhesion Molecule 1 (ICAM1) Biomarker Activity (AID 2284287). As to conditions: primary human foreskin fibroblasts. Put shortly: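 ICAM-1 ELISA readout 24 h after dosing, DMSO as baseline, in human dermal foreskin fibroblast cultures. Cytotoxicity checked in parallel wells by SRB staining (0.1% SRB, 10% TCA fixation, 560 nm).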

Read-out in experiment [17]: CD40, CD40 (gene 958)
Kind of experiment: BSK_IMphg_CD40: BioMAP Diversity Plus: IMphg Assay for CD40 Biomarker Activity (AID 2284288). As to conditions: primary human endothelial cells with macrophages. In a few lines:
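ELISA read-out of cell-surface CD40 at 24 h in human venular endothelial cell/macrophage co-cultures. Activity fitted in the positive direction against DMSO; parallel SRB staining (560 nm) gauges overt cytotoxicity.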

For the molecule `CN(C(=O)C(F)(F)C(F)(F)C(F)(F)F)[Si](C)(C)C`, the result in [1], in experiment [2], in experiment [3], in experiment [4], in [5] and in experiment [6] was inactive. The result in experiment [7], in experiment [8], in experiment [9], in experiment [10], in experiment [11] and in experiment [12] was inactive. Besides, the result in [13], in experiment [14], in experiment [15], in [16] and in [17] was inactive.

On to `OCC(O)CC(F)(F)C(F)(F)C(F)(F)C(F)(F)C(F)(F)C(F)(F)C(F)(F)C(F)(F)F` (centres undefined), for which the outcome in experiment [1], in experiment [2], in [3], in experiment [4], in experiment [5] and in experiment [6] was inactive. Besides, the result in experiment [9], in experiment [10], in experiment [11], in experiment [12], in experiment [13] and in experiment [14] was inactive. The result in experiment [15], in [16] and in experiment [17] was inactive.

As to `O=C(O)CCC(F)(F)C(F)(F)C(F)(F)C(F)(F)C(F)(F)C(F)(F)C(F)(F)F`, the outcome in experiment [1], in experiment [3], in experiment [4], in experiment [5], in experiment [6] and in experiment [10] was inactive. The result in experiment [11], in experiment [12], in experiment [13], in experiment [14], in experiment [15] and in experiment [16] was inactive. In addition, the outcome in [17] was inactive. Moreover, the AC50 is 1.98 µM (active) and 2.14 µM (active) in [7]; 3.43 µM (active) and 2.52 µM (active) in experiment [9].

For the molecule `C=CC(=O)OCC(F)(F)C(F)(F)C(F)(F)COC(=O)C=C`, the AC50 in [1] was 50.2 µM (active); in [3] it was 8.12 µM (active); in experiment [4], 20.7 µM (active) and 23.4 µM (active); in experiment [5], 30 µM (active) and 25.7 µM (active); in experiment [6] it was 21.5 µM (active) and 21.8 µM (active); in experiment [9], 45 µM (active) and 43 µM (active). For the same molecule, the half-maximal activity concentration (AC50) is 8.23 µM (active) and 8.72 µM (active) in experiment [12]; 46 µM (active) and 48.8 µM (active) in experiment [13]; 2.84 µM (active) and 2.59 µM (active) in experiment [14]; 35 µM (active) and 40 µM (active) in [15]; 2.6 µM (active) and 2.45 µM (active) in experiment [16]; 22.6 µM (active) and 23.9 µM (active) in experiment [17]. Moreover, the result in experiment [1], in [10] and in [11] was inactive.

Regarding `OCC(F)(F)C(F)(F)C(F)(F)CO`, the result in [1], in [3], in experiment [4], in experiment [5], in [6] and in experiment [7] was inactive. Also, the outcome in [9], in experiment [10], in [11], in experiment [12], in experiment [13] and in experiment [14] was inactive. For the same molecule, the result in experiment [15], in [16] and in experiment [17] was inactive.

As for `NC(=O)C(F)(F)C(F)(F)C(F)(F)C(F)(F)C(N)=O`, the result in [1], in [2], in experiment [3], in experiment [4], in experiment [5] and in experiment [6] was inactive. For the same molecule, the outcome in experiment [7], in [9], in [10], in experiment [11], in experiment [12] and in [13] was inactive. For the same molecule, the outcome in [14], in [15], in [16] and in [17] was inactive. In [16], the AC50 was 17.6 µM (active).

For orientation: AC50 means the concentration at which the activity in the assay is half-maximal.
